In the library only some 9.2% were active in any assay of this set; here they are far more common.
ELG1 genotoxic – genotoxicity induction in ELG1-luciferase HEK293T cells. Potency, µM (doses to about 46 µM), for inactives: at the top dose activity change, positive = activation, most hits filed as activators. HEK293T ELG1-luciferase reporter, luminescence, 16 h. hit rate 1.3% among 330,000. AID 504466; also: % of control where 0% means no effect; nearly all actives have a fitted effect of over 60% in size
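Genotoxic stress is detected as increased luminescence from luciferase-tagged ELG1 in HEK293T cells, measured with ONE-Glo after a 16 hr treatment at 37 °C.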
FLuc counter – inhibits or activates purified firefly luciferase, miR-21 counter-screen. P08659. purified FLuc, Km substrates, luminescence inhibition. Potency, µM (doses to about 57.5 µM), inactives show top-dose activity change, negative = inhibition, most hits filed as inhibitors. hit rate 6.9% among 360,000. AID 588342;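 also: plate controls were vehicle for no effect and reference inhibitor for full effect; nearly all actives have a fitted effect of over 55% in size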
Target sequence (P08659 whole entry, looked up): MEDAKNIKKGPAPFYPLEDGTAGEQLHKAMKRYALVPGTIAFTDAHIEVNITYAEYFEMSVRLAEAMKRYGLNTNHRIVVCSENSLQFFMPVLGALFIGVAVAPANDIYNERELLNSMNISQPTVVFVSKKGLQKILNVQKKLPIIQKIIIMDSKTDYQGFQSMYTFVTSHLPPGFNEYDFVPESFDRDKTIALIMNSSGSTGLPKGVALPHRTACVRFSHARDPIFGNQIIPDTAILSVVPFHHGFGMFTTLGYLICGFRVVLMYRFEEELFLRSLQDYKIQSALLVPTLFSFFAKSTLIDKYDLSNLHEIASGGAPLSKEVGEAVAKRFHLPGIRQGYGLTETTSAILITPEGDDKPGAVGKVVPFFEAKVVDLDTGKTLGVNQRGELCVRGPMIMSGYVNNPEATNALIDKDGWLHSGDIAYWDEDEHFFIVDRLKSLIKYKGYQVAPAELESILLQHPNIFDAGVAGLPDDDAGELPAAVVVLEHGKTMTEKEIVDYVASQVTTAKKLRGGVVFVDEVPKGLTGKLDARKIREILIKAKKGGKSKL
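Purified P. pyralis luciferase, 10 nM final, with Km-level 10 uM D-luciferin and 10 uM ATP in 50 mM Tris acetate pH 7.5, 10 mM Mg acetate, 0.01% Tween-20, 0.05% BSA; 6-point qHTS titration about 60 µM downward; luminescence read.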
ELG1 repair inh – ELG1-dependent DNA repair inhibition; HEK293T ELG1-luciferase reporter, luminescence, 16 h; DNA damage induced by 5-fluorouridine; Potency, µM (series often up to 46.1 µM), without a hit: top-dose activity change, negative = inhibition, most hits filed as inhibitors; hit rate 2.3% among 330,000; AID 504467; also: % is scaled to controls: 0 for no effect and ±100 for the full control effect; nearly all actives have a fitted effect of over 55% in size
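Overnight (16 hr) co-exposure of 2,000 cells/well to 5-fluorouridine and compound at 37 °C preceded detection. Luciferase was quantified via ONE-Glo luminescence; loss of signal denotes inhibition.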
SMN2 splice enh – increases expression of the SMN2 splice variant | hit rate 2.8% among 210,000 | Potency, µM (series often up to 46.1 µM), for the others: at the top dose activity change, positive = activation, most hits filed as activators | HEK293 SMN2-luciferase splicing reporter, luminescence, 30-36 h; also: % of control where 0% means no effect; nearly all actives have a fitted effect of over 55% in size
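qHTS luciferase splicing reporter: luminescence rises when SMN2 exon 7 is included in transfected HEK293 cells. Compound exposure lasted 30-36 h at 37C, with 4.5 mM final sodium butyrate as control, followed by a ONE-Glo read.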
Rab9 prom act – activators of Rab9 promoter; Potency, µM (titrated, usually from 9.22 µM), without a hit: at the highest dose activation, negative = inhibition, most hits filed as activators; hit rate 2.8% among 320,000; Huh7 Rab9 promoter-luciferase reporter, luminescence, 24 h; also: % of control where 0% means no effect; nearly all actives have a fitted effect of over 60% in size
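Luciferase signal after 10 min detection reagent at ambient indicates Rab9 promoter upregulation; stably transfected Huh7 cells were treated 24 h with compound in DMSO at 37 °C, 5% CO2.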
NPC1 prom act – activators of NPC1 promoter | Huh7 NPC1 promoter luciferase reporter, 24 h | Potency, µM (series often up to 9.22 µM), inactives show top-dose activation, most hits filed as activators | hit rate 2.4% among 320,000; also: % of control where 0% means no effect; nearly all actives have a fitted effect of over 60% in size
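In 1536-well qHTS, Huh7 cells harboring an NPC1 promoter–luciferase construct received compound for 24 h; activation was quantified by luminescence following luciferase reagent addition.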
The depositor's hits bear a star; ? = inconclusive; nt = not tested or not shown; [ ] = another dose, or the depositor's remark. Calls follow the shape of the dose curve; as a rule, active = well fitted curve in the direction sought with a large enough effect; inconclusive = small, poorly fitted or top-dose-only effect, or another doubt; inactive = no such curve, though single readings can be large; an effect the other way counts as inactive or inconclusive. Potency is read from the fitted curve at half-maximal effect.

SMILES	ELG1 genotoxic	FLuc counter	ELG1 repair inh	SMN2 splice enh	Rab9 prom act	NPC1 prom act
Cc1ccc(CNC(=O)[C@@H]2C[C@H]2[C@@H](NP(=O)(c2ccccc2)c2ccccc2)c2ccccc2)o1	nt	nt	nt	-11%	nt	nt
COc1ccc([C@H]2CC(=O)C=C(c3cccc4c3sc3ccccc34)C2)cc1OC	0%	6%	8.2µM*	nt	-2%	2%
O=C(CSc1ncccn1)NCc1cccc(Cl)c1	16%	?	?	21%	25%	12%
COC(=O)C1=NN(C(=O)c2ccccc2)C(O)(c2ccc([N+](=O)[O-])cc2)C1 (centres undefined)	-1%	24µM*	7%	nt	0%	-2%
Cc1ccc2nc(C)c(C(=O)NN=C3CCCCCC3)n2c1	0%	-1%	?	nt	-1%	-2%
Cc1ccc(Cc2nc3ccccc3nc2SCC(=O)NCc2ccc(F)cc2)cc1	nt	2%	nt	nt	nt	nt
CCOC(=O)c1cccc(NC(=O)CSc2nc3cccnc3n2C)c1	-17%	-13%	18µM*	-104%	-24%	-12%
CCOc1ccccc1C(=O)Nc1ccc2nc3n(c(=O)c2c1)CCCCC3	-1%	15µM*	-26%	nt	5%	-7%
COc1ccc(N(C)C(=O)Nc2ccc3nsnc3c2)cc1	-2%	-25%	10%	-22%	3%	-1%
N#C/C(=C\c1cc2c(cc1Br)OCO2)C(=O)NCC1CCCO1 (centres undefined)	14%	-13%	?	nt	-2%	-1%
Cc1ccc(-c2noc(C3CCCN(C(=O)c4ccccc4Br)C3)n2)cc1 (centres undefined)	10%	?	?	nt	1%	15%
CCC1=C2CC[C@H]3C(=O)N(c4ccccc4)C(=O)[C@H]3[C@H]2[C@@]2(Cc3ccccc3)C(=NCc3ccccc3)OC(=O)N2C1=O	nt	nt	nt	1%	nt	nt
Cc1c(OCC(F)(F)F)ccnc1CSc1nc2ccccc2[nH]1	16%	12µM*	?	-21%	?	?
CCCCNC(=O)c1cc(-c2ccc(OC)c(OC)c2)on1	12%	-11%	?	-2%	16%	14%
CSc1ccccc1C(=O)N1CCN(c2cccc(Cl)c2)CC1	-11%	1%	21µM*	-27%	-24%	-29%
CCCCOc1ncnc2c1[nH]c1ccc(OC)cc12	?	1.7µM*	?	?	1.4µM*	0.56µM*
O=C(Cc1ccc2c(c1)OCCO2)c1c(O)cc(O)cc1O	17%	27µM*	?	11%	?	27%
COC(=O)Nc1ccc(S(=O)(=O)N2CCCC(C(=O)Nc3cccnc3)C2)cc1 (centres undefined)	-6%	-2%	-24%	12%	-3%	-3%
N#Cc1cnn2ccn(C3OC(CO)C(O)C3O)c12 (centres undefined)	-2%	-2%	-6%	nt	-7%	-3%
CCOC(=O)c1c(NC(=O)Cn2nnc(-c3ccc(Cl)cc3)n2)sc(CC)c1C	-4%	1%	-6%	-15%	-2%	-1%
CC(=O)Nc1ccc(C(=O)COC(=O)Cc2ccsc2)c(F)c1	1%	nt	16%	nt	nt	nt
O=C(/C=C/c1cn(-c2ccccc2)nc1-c1cccnc1)N1CCCCC1	-4%	15µM*	-28%	3%	10%	0%
C[C@H](NC(=O)c1nc[nH]c1C(=O)NCc1ccc(CNC(=O)OC(C)(C)C)cc1)C(=O)OC(C)(C)C	-8%	1%	8.2µM*	nt	0%	3%
Cc1cc(N2CCOCC2)nc2ccc(NC(=O)CCC(=O)N3CCN(c4ccc(F)cc4)CC3)cc12	-2%	19µM*	?	nt	?	25%
O=C(Nn1c(C2CC2)nc2ccccc2c1=O)c1ccco1	-3%	1%	-5%	4%	-3%	-2%
SMILES	ELG1 genotoxic	FLuc counter	ELG1 repair inh	SMN2 splice enh	Rab9 prom act	NPC1 prom act
Cc1ccc(Nc2ncnc3c2nc2n3CCCC2)cc1F	nt	13µM*	nt	nt	nt	nt
Cc1ccc(-c2cc(C(=O)N3CCOCC3)c3ccccc3n2)o1	8%	nt	?	nt	nt	nt
NC(N)=NCCCC(NC(=O)C(N)Cc1ccc(O)cc1)C(=O)O (centres undefined)	nt	nt	nt	3%	nt	nt
COc1ccc(NC(=O)c2onc(C)c2Cl)cc1	?	15µM*	?	nt	3.2µM*	3.5µM*
CCCCN(C(=O)CSc1nnc(-c2ccccc2OC)n1C)c1c(N)n(Cc2ccccc2)c(=O)[nH]c1=O	1%	-1%	?	-7%	0%	-3%
COC(=O)c1sc(NC(=S)NC(=O)c2ccccc2)nc1C	?	4.8µM*	?	-4%	2.5µM*	?
Cc1ccc(/C=C/C(=O)N2CCC(Cc3ccccc3)CC2)cc1	-1%	21µM*	1%	-8%[1.84 µM]	-5%	0%
O=C(NN1CCOCC1)c1cc(-c2ccccc2)nc2ccccc12	0%	1%	6%	-12%	-7%	1%
O=C(COC(=O)c1cc(=O)[nH]c2ccccc12)c1ccccc1	-8%	2.7µM*	-6%	5%	0%	0%
CCOC(=O)c1ccc(NC(=O)c2ccc3c(c2)CCN3S(=O)(=O)c2ccc(Cl)cc2)cc1	nt	1%	nt	9%	nt	nt
O=C(Oc1ccc2c(c1)OCO2)c1ccc(F)cc1Cl	6%	2.7µM*	?	-12%	?	4%
CC(=O)c1ccc(OCc2cc(C(=O)N3CCN(c4ccccc4)CC3C)no2)cc1 (centres undefined)	?	8.5µM*	?	nt	1.3µM*	1.6µM*
O=C1NC(=O)/C(=C/C(=O)N2CCOCC2)S1	0%	-2%	-10%	5%	-6%	-9%
CSc1nc2ccccc2n1CC(=O)Nc1cc(C(F)(F)F)ccc1N1CCOCC1	-3%	0%	-2%	-5%	-6%	-6%
COc1ccccc1NC(=O)CN1C(=O)CC(C)S(=O)(=O)c2ccccc21 (centres undefined)	6%	1%	12%	nt	9%	-2%
O=C(c1cnn2c(C(F)F)cc(-c3ccccc3)nc12)N1CCc2ccccc21	-7%	-1%	?	-7%	-6%	-17%
CCOC(=O)c1c(C)[nH]c(C(=O)OCc2ccc(F)cc2)c1C	15µM*	4.8µM*	?	nt	1.6µM*	2.2µM*
CCc1ccc2oc(-c3cccc(NC(=O)COc4ccccc4Cl)c3)nc2c1	nt	?	nt	23%	nt	nt
Cc1oc(-c2ccc(-c3ccccc3)cc2)nc1CN(C)C1CCOC1 (centres undefined)	?	9.5µM*	?	nt	?	?
O=C(Nc1ccc(Cl)cc1)Nc1nc(-c2ccccc2O)cs1	0%	-5%	?	nt	2%	-2%
COc1ccc(C(=O)NCC(=O)N/N=C/c2ccc(C)o2)cc1OC	6%	-4%	-2%	nt	5%	-2%
CN(CCC#N)C(=O)COC(=O)c1c2c(nc3ccccc13)/C(=C/c1ccco1)CC2	8%	11µM*	?	22µM*	?	?
Cc1cc(C(=O)CSc2n[nH]c(N)n2)c(C)n1-c1cccc(F)c1	?	24µM*	?	?	?	28%
O=C(Nc1ccc(N=Nc2ccccc2)cc1)c1ccccc1Cl	?	3.8µM*	?	11µM*	2.5µM*	1.8µM*
Cc1cc(C)c(C)c(S(=O)(=O)N2CCC(C(=O)Nc3ccncc3)CC2)c1C	-5%	-2%	-5%	nt	1%	-5%
O=C(Nc1ccc(-c2nc3ccccc3[nH]2)cc1)C1CCCO1 (centres undefined)	0.41µM*	1.2µM*	?	2.2µM*	0.32µM*	0.35µM*
COc1ccc(-c2cc(C(=O)N/N=C/c3ccc4c(c3)OCO4)c3ccccc3n2)c(OC)c1	1%	?	?	349%	-9%	-3%
